Only a sample is shown.
aSyn 5UTR act: Activators via SNCA 5'UTR binding, MLPCN | alpha-synuclein 5'UTR reporter, activators screen | activity score, % (tested at 7.5 µM), hits read low | 300,000 tested, 7.1% active | AID 1814, 2009; in the data active = activity score below about -60%
* marks the source's active call; other numbers are inactive results.

SMILES	aSyn 5UTR act
O=C1NC(c2ccccc2Br)=N/C1=C\c1ccco1	-165*
C/C(Cc1ccccc1)=N\NC(=O)c1ccccn1	-67*
CCc1c(C)nc2cc(-c3ccc(Cl)cc3)[nH]n2c1=O	-98*
Cc1c(C(=O)NCCCN2CCOCC2)oc2c1C1(CCC2)SCCS1	-70*
O=C(/C=C/c1ccccc1)NC(=S)NNC(=O)c1cnccn1	87
COc1cccc(NC(=O)c2ccc3snnc3c2)c1	-105*
N#Cc1c(/N=C/c2cccs2)sc2c1CCCCC2	-186*
O=C(Nc1cc2ccccc2oc1=O)c1ccccc1	74
Cc1cc(N2CCCC2)nc(SCC(=O)c2ccccc2)n1	-89*
CS(=O)(=O)c1ccccc1C(=O)Nc1ccc(-c2nc3ccccc3o2)cc1	-185*
CSc1nc2ccc(NC(=O)c3ccc(=O)n(C)n3)cc2s1	-70*
CN(C)/C=N/c1c(C#N)cnn1-c1nc2ccccc2s1	-96*
Cc1ccc(/C(N)=N/OC(=O)Cc2cccs2)cc1	-169*
CCN(CC)c1ccc(/C=N/NC(=O)c2ccoc2C)cc1	-95*
COc1cccc(C(=O)N/N=C/C(Br)=C/c2ccccc2)c1	-135*
CC1(C)CC(CCNC(=O)CCl)(c2ccccc2)CCO1 (stereo unspecified)	-63*
CN(C)/C=C1\C(=O)N(c2ccc(Cl)cc2)CS1(=O)=O	-126*
CCOC(=O)c1cnn(-c2ncnc3sc4c(c23)CCC4)c1N	-75*
Oc1ccccc1/C=N/N1CCCCC1	-77*
O=C(Nc1ccccc1F)c1ccc(OCc2ccccc2)cc1	-141*
COC(=O)c1c(C)[nH]c(/C=N/Nc2ccccc2)c1C	-71*
O=C1c2ccccc2-c2nc3ccccc3cc21	-114*
COc1ccccc1OCCCCOc1ccccc1F	-71*
C=C(C)CSc1nnc(-c2cccc(Cl)c2)n1N	-85*
Cc1ccnc(NC(=O)CCNC(=O)c2ccc(Cl)cc2)c1	-110*
SMILES	aSyn 5UTR act
CCOc1ccc(NC(=O)c2cccc3ccccc23)cc1	-318*
Cc1cc(C)c(OCC(=O)Nc2ccc3c(c2)OCO3)cc1C	-112*
COc1ccc(-c2ccc3sc4ccccc4c(=O)c3c2)cn1	-81*
Cc1ccc(C2CC(c3ccccc3)=NN2c2ccccc2)o1 (stereo unspecified)	-232*
Cc1ccccc1-c1noc(-c2ccccc2F)n1	-259*
COc1ccc(/C=C/C(=O)c2cc(F)ccc2OC(=O)c2ccccc2OC)cc1OC	68
Oc1ccc(-c2csc(-c3cccnc3)n2)c(O)c1	-101*
CCOc1ccc2nc(SCc3ccc(F)cc3)sc2c1	-68*
CNC(C)C#Cc1ccc2oc3cc(C)c(C)cc3c(=O)c2c1 (stereo unspecified)	-196*
Cn1c(=O)n(C)c2cc(S(=O)(=O)Nc3cc(Cl)ccc3O)ccc21	-72*
CN(C(=O)Nc1ccc(Cl)cc1Cl)C1CCCC1	-118*
C/C(=N\Nc1nncc2ccccc12)c1cccc(OC(F)F)c1	-97*
Cc1ccccc1NC(=O)c1ccc2c(c1)OCCO2	-157*
O=c1cc(-c2ccccc2Cl)oc2c(Br)ccc(O)c12	-130*
O=c1c(Cl)nc2cc(Cl)ccc2n1CCNc1ncc(C(F)(F)F)cc1Cl	110
Cc1ccc(OCC(=O)Nc2ccc3c(c2)OCO3)c([N+](=O)[O-])n1	-111*
Cc1c(-c2nc(N)nc(Nc3ccccc3F)n2)oc2ccccc12	-178*
CCOc1ccc(CNc2ccc3c(c2)ncn3C(C)(C)C)cc1	-84*
Cc1cc(N/N=C/c2ccccc2O)c2ccccc2n1	-113*
CC(=O)Nc1nc(C)c(-c2csc(Nc3ccccn3)n2)s1	-114*
CN(C)CCCNc1c2ccccc2nc2ccccc12	71
CCOC(=O)C1CCN(C(=O)c2c(C)oc3c2C(=O)c2ccccc2C3=O)CC1	72
Cc1ccc(OCCCCCN2CCOCC2)c(Cl)c1	-74*
CCC(=O)NCCc1nc2cc(NC(=O)c3cccc([N+](=O)[O-])c3)ccc2n1C	-70*
O=[N+]([O-])c1cccc(/C=N/Nc2nccnc2Cl)c1	-147*
SMILES	aSyn 5UTR act
Cc1ccc(N2CCN(C(=O)c3cn(CC4CCCCC4)nn3)C(C)C2)cc1 (stereo unspecified)	-154*
CCc1ccc(Oc2coc3cc(OCC(=O)Nc4cc(C)ccc4C)ccc3c2=O)cc1	60
c1ccc(Nc2nc(-c3ccccn3)cs2)cc1	-145*
CN1CCN(c2ccc(NC(=O)Cc3ccccc3)cc2)CC1	-68*
COC(=O)C1CC23C=CCN4CCC5(c6ccccc6NC15C2C)C43 (stereo unspecified)	94
C/C(=N\Nc1nc(C)c(C)s1)c1ccc([N+](=O)[O-])cc1	-130*
Cc1ccc(C(=O)Nc2ccccc2C(=O)NC(C(=O)O)C(C)C)cc1 (stereo unspecified)	-69*
Cn1c(CNc2ccc(Br)cc2)nc2ccccc21	-172*
O=C(/C=C/c1ccccc1Cl)Nc1ccncc1	-346*
Cc1ccccc1-c1nc(-c2ccc(Br)o2)no1	-110*
O=C(/C=C1\NCC2c3ccccc3CCN2C1=O)c1ccccc1 (stereo unspecified)	-156*
COc1cccc(C2N=C(c3ccccc3C)NO2)c1OC (stereo unspecified)	-80*
CN(C(=O)COC(=O)/C=C/c1ccccc1[N+](=O)[O-])c1ccccc1	-69*
COc1ccc(OCCSc2nc(N)cc(N)n2)cc1	-103*
CCn1cc(/C=C/C(=O)c2ccc(O)cc2)c(C)n1	-105*
CCOC(=O)c1ccc(Nc2cc(C)nc(-c3ccccc3)n2)cc1	-213*
N#C/C(=C/c1ccco1)c1nc2ccccc2s1	-282*
O=C(Nc1ccnc(-c2cccnc2)n1)c1ccc(Cl)cc1	-117*
CCOC(=O)C1(Cc2cccc(OC)c2)CCCN(C(=O)c2ccccc2C)C1 (stereo unspecified)	-84*
COc1ccc(NC(=O)Nc2ccccc2F)c(C)c1	-98*
Cc1cc(C)c(OCC(=O)Nc2cc(C(=O)O)cc(C(=O)O)c2)cc1C	-129*
CCOc1ccc(NC(=O)C(c2ccccn2)N(C(=O)CCl)c2ccc(F)cc2)cc1 (stereo unspecified)	-71*
C/C(N)=C(/C#N)C(=O)CSc1nc2ccc(C)cc2[nH]1	-183*
CCCCc1nc2cc(C(=O)N3CCCC3)ccc2o1	-90*
COc1ccc(-c2oc3ccccc3c(=O)c2OC(C)=O)cc1	-174*
SMILES	aSyn 5UTR act
Cc1ccc(NC(=O)c2sc3nc(C)cc(C)c3c2N)cc1	-75*
Cc1cc2cc(OCc3ccccc3)ccc2n1C	-183*
O=C1/C(=N\S(=O)(=O)c2cccs2)C([n+]2cccc(Cc3ccccc3)c2)=C([O-])c2ccccc21	85
Cc1ccc(-c2nnc(-c3ccccc3)o2)cc1	-77*
N/N=C(/Cc1nc2ccccc2[nH]1)c1ccc([N+](=O)[O-])cc1	-75*
CC1CCN(S(=O)(=O)c2ccc(C(=O)Nc3ccccn3)cc2)CC1	-120*
COc1cc(C(F)(F)F)ccc1C(=O)NCCc1ccco1	-163*
O=C(Nc1nnc(C2CCCO2)s1)c1cccs1 (stereo unspecified)	-90*
CC(C)c1cccc(C(C)C)c1NC(=O)CCl	-76*
Cc1ccccc1-c1nc(Cc2ccccc2)no1	-129*

Screening results (PubChem BioAssay)
